The values that follow come from PubChem BioAssay (NCATS).

“And” between values parts separate entries of the source, which are not always exact repeats. Identical values can stand only once. The source made the active and inactive calls. The call rests on the fitted dose curve.

A short description of the first assay: qHTS drug screen for cell cycle checkpoint inhibitors in PARPi-resistant BRCA-mutant ovarian cancer cell lines. (AID 1963452). The settings on record: PEO1/OlaR viability, CellTiter-Glo luminescence, 96 h; stronger effect = lower value. In a few lines: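 PEO1, PEO4 and PEO1/OlaR ovarian cancer cells, 600 per well, exposed 96 h at 37C to a dilution series. Viability read by CellTiter-Glo luminescence, normalized to DMSO and empty wells; activity summarized as Z-AUC.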
Background: Quantitative high-throughput screening tests each substance at several concentrations.
`O=C(/C=C\n1cnc(-c2cc(C(F)(F)F)cc(C(F)(F)F)c2)n1)NNc1ccccn1`: the Z-AUC is -0.821 (inactive). On to `C=CC(=O)Nc1cccc(Oc2nc(Nc3ccc(N4CCN(C)CC4)c(F)c3)nc3[nH]ccc23)c1`, for which the Z-AUC was -1.38 (inactive). Still for that read-out and setting: the result for `O=S(=O)(Nc1ccc(-c2cccnc2)c2cccnc12)c1cccc(C(F)(F)F)c1` reads 0.456 (inactive).

Turning to `CC(C)n1ncnc1-c1cn2c(n1)-c1ccc(O[C@@H](C)C(N)=O)cc1OCC2`, the Z-AUC is -1.61 (inactive).

For `C=C1CCC[C@]2(C)C=C3OC(=O)C(C)=C3C[C@@H]12`, the Z-AUC is 0.206 (inactive). Still for that read-out and setting: the result for `COc1cc(C)[nH]c(=O)c1CN1CCc2c(Cl)cc([C@H](OC)C3COC3)c(Cl)c2C1=O` reads 1.05 (inactive).

With `CC1=NN(c2ccc(C(=O)O)cc2)C(=O)/C1=C/c1ccc(-c2cc(C)c(C)cc2[N+](=O)[O-])o1`, the Z-AUC is 0.0308 (inactive).

The same assay, now with this note: PEO1/OlaR viability, CellTiter-Glo luminescence, 96 h; measured here: PEO1 parental Z-AUC; stronger effect = lower value.
As for `CCOc1ccc(Cc2cc([C@@H]3O[C@H](CO)[C@@H](O)[C@H](O)[C@H]3O)ccc2Cl)cc1`, the Z-AUC stood at 1.31. On to `COC(=O)[C@H]1[C@@H](O)[C@@]2(O)c3c(OC)cc(O[C@@H]4O[C@@H]([C@@H](O)CO)CO[C@H]4OC)cc3O[C@@]2(c2ccc(OC)cc2)[C@@H]1c1ccccc1`, for which the Z-AUC was 0.913. The same measure, in the same setting: the result for `O=C(NCc1ccc(S(=O)(=O)c2cccc(C(F)(F)F)c2)cc1)c1cnc2[nH]ncc2c1` reads -2.73; that for `COC[C@@H](c1ccc(C(F)(F)F)cc1)N1CCN(C2(C)CCN(C(=O)c3c(C)ncnc3C)CC2)C[C@@H]1C`, 1.03.

On to `Cc1c(F)cccc1NC(=O)Nc1ccc(Cl)c(S(=O)(=O)[C@H]2CCCNC2)c1O`, for which the Z-AUC was determined as 1.25. Still for that read-out and setting: next, `Cc1ccc(-c2nc(N)nc3c2nnn3Cc2cccc(CO[C@H]3CCOC3)n2)o1`: -0.982; `CCNC(=O)Nc1ccc(Oc2ncnc(N)c2/C=N/OC)cc1Cl`: 1.52.

As to `COc1cccc(-c2c(C)n(Cc3c(F)cccc3C(F)(F)F)c(=O)n(C[C@H](NCCCC(=O)O)c3ccccc3)c2=O)c1F`, the Z-AUC was 0.714 and 0.439.

With `C=CC(=O)N1CCC(CNc2ncnc(N)c2-c2ccc(Oc3ccccc3)cc2)CC1`, the Z-AUC amounted to 1.18. Still for that read-out and setting: next, `O=C1CC[C@H](N2Cc3c(OCc4ccc(CN5CCOCC5)cc4)cccc3C2=O)C(=O)N1`: 1.06; `C[C@@H]1C(=O)OC2[C@H](O)[C@]34[C@H]5C[C@@H](C(C)(C)C)[C@]36[C@@H](OC(=O)[C@@H]6O)O[C@@]4(C(=O)O5)[C@]21O` (some centres not stated): 0.871; `O=C(Nc1nccs1)C(c1cc(F)ccc1O)N1Cc2ccccc2C1=O` (configuration not stated): -0.736.

With `C=CC(=O)N1CCC[C@H](n2c(=O)n(-c3ccc(Oc4ccccc4)cc3)c3c(N)ncnc32)C1`, the Z-AUC amounted to 0.044. As for `COc1cc(C(=O)NC(N)=Nc2ccc(C)c(NC(=O)c3ccc(-c4ccccc4)cc3)c2)cc(OC)c1OC`, the Z-AUC worked out at 0.261. The same measure, in the same setting: next, `COC(=O)C1=C(C)NC(c2ncc(F)cc2F)=N[C@H]1c1ccc(F)cc1Cl`: 0.182; `COc1ccc(COc2ccc(Cc3cnc(N)nc3N)cc2OC)cc1`: 0.516; `CC1(C)C(N(O)C(=O)Nc2ccc(Cl)cc2)N(c2ccc(Cl)cc2)C(=O)N1CC(=O)N/N=C/C=C/c1ccc([N+](=O)[O-])o1` (configuration not stated): 1.13. As for `Cc1cc(-c2cnn3c(NCC4CC(C)(O)C4)cc(Oc4cccnc4)nc23)ccc1C(=O)NC1CC1` (configuration not stated), the Z-AUC is 0.402. `Cn1c(-c2ccccc2C(F)(F)F)nnc1C12CCC(c3noc(C4CC(F)(F)C4)n3)(CC1)CC2`: the Z-AUC worked out at 1.05.

For the compound `C[C@]12CC[C@H](O)CC1=CC[C@@H]1[C@@H]2CC[C@]2(C)C(c3cccnc3)=CC[C@@H]12`, the Z-AUC came out at 0.324. For `Cc1cc(C)cc(Oc2ccc(CNC(=O)[C@H](C)N)cc2C)c1`, the Z-AUC was found to be 1.04. Same read-out and setting: next, `Cn1cc(-c2nc(N[C@@H]3CCCC[C@@H]3N)c(F)c3c2C(=O)NC3)cn1`: 0.884. Same read-out and setting: next, `CC[C@@]1(O)C(=O)OCc2c1cc1n(c2=O)Cc2c-1nc1ccccc1c2CCNC(C)C`: -2.94; `c1ccc(CNCc2ccc(CN3CCCNCCNCCCNCC3)cc2)nc1`: 1.27; `CN1C(=O)N[C@H](Cc2c[nH]c3c(Cl)cccc23)C1=O`: 0.688. Same read-out and setting: next, `Cc1ccc(NS(=O)(=O)c2ccc3c(c2)C2C=CCC2C(c2ccc(C(=O)O)cc2)N3)cc1C` (configuration not stated): -0.264; `O=C(Nc1ccccc1)Nc1ccc(-c2ccc(C(=O)[C@@H]3CCC[C@H]3C(=O)O)cc2)cc1`: 0.577; `CCS(=O)(=O)c1ccc2oc(-c3ccc4ccccc4c3)nc2c1`: -0.286. Turning to `C[C@]12CCC3=C4CCC(=O)C=C4CC[C@H]3[C@@H]1CC[C@@]2(O)CC#N`, the Z-AUC was determined as 1.75. On to `CC(C)=CCC[C@](C)(O[C@@H]1O[C@H](CO[C@@H]2O[C@H](CO)[C@@H](O)[C@H](O)[C@H]2O)[C@@H](O)[C@H](O)[C@H]1O)[C@H]1CC[C@]2(C)[C@@H]1[C@H](O)C[C@@H]1[C@@]3(C)CC[C@H](O[C@@H]4O[C@H](CO)[C@@H](O)[C@H](O)[C@H]4O[C@@H]4O[C@H](CO)[C@@H](O)[C@H](O)[C@H]4O)C(C)(C)[C@@H]3CC[C@]12C`, for which the Z-AUC came to 1.48.

On to `N=C1S/C(=C\c2ccc(-c3ccc4c(c3)C(=O)NC4=O)o2)C(=O)N1c1ccc(Br)cc1`, for which the Z-AUC was determined as 0.782.

Turning to `O=C(/C=C\n1cnc(-c2cc(C(F)(F)F)cc(C(F)(F)F)c2)n1)NNc1ccccn1`, the Z-AUC is -1.43. Same read-out and setting: the result for `C=CC(=O)Nc1cccc(Oc2nc(Nc3ccc(N4CCN(C)CC4)c(F)c3)nc3[nH]ccc23)c1` reads -0.613; that for `O=S(=O)(Nc1ccc(-c2cccnc2)c2cccnc12)c1cccc(C(F)(F)F)c1`, 0.0874; that for `CC(C)n1ncnc1-c1cn2c(n1)-c1ccc(O[C@@H](C)C(N)=O)cc1OCC2`, -1.38. Still for that read-out and setting: the result for `COc1ccc2[nH]c3c(c2c1)CCN[C@]31CS[C@@H]2c3c(OC(C)=O)c(C)c4c(c3[C@H](COC1=O)N1[C@@H]2[C@H]2c3c(cc(C)c(OC)c3O)C[C@@H]([C@@H]1O)N2C)OCO4` reads -2.79; that for `COc1cc([C@@H]2c3cc4c(cc3[C@@H](O[C@@H]3O[C@@H]5CO[C@@H](c6cccs6)O[C@H]5[C@H](O)[C@H]3O)[C@H]3COC(=O)[C@H]23)OCO4)cc(OC)c1O`, -1.88. In the case of `C=C1CCC[C@]2(C)C=C3OC(=O)C(C)=C3C[C@@H]12`, the Z-AUC is -0.068. Regarding `COc1cc(C)[nH]c(=O)c1CN1CCc2c(Cl)cc([C@H](OC)C3COC3)c(Cl)c2C1=O`, the Z-AUC was 0.817. Still for that read-out and setting: the result for `CC1=NN(c2ccc(C(=O)O)cc2)C(=O)/C1=C/c1ccc(-c2cc(C)c(C)cc2[N+](=O)[O-])o1` reads 0.127.
